# Data taken from ChEMBL document CHEMBL1201862, “PubChem BioAssay data set” (2004).
# The campaign covered roughly 400,000 compounds. About 2,100 (0.53%) were called active. About 14% were inconclusive and are not listed. How the calls were made is not given here. This excerpt belongs to a sample that is enriched for actives.
# Biological target: Ataxin-2 (Homo sapiens) (UniProt Q99700)
# Test: qHTS for Inhibitors of ATXN expression.
# Type: functional
# Chain of Ataxin-2 (Homo sapiens) (Q99700 whole entry): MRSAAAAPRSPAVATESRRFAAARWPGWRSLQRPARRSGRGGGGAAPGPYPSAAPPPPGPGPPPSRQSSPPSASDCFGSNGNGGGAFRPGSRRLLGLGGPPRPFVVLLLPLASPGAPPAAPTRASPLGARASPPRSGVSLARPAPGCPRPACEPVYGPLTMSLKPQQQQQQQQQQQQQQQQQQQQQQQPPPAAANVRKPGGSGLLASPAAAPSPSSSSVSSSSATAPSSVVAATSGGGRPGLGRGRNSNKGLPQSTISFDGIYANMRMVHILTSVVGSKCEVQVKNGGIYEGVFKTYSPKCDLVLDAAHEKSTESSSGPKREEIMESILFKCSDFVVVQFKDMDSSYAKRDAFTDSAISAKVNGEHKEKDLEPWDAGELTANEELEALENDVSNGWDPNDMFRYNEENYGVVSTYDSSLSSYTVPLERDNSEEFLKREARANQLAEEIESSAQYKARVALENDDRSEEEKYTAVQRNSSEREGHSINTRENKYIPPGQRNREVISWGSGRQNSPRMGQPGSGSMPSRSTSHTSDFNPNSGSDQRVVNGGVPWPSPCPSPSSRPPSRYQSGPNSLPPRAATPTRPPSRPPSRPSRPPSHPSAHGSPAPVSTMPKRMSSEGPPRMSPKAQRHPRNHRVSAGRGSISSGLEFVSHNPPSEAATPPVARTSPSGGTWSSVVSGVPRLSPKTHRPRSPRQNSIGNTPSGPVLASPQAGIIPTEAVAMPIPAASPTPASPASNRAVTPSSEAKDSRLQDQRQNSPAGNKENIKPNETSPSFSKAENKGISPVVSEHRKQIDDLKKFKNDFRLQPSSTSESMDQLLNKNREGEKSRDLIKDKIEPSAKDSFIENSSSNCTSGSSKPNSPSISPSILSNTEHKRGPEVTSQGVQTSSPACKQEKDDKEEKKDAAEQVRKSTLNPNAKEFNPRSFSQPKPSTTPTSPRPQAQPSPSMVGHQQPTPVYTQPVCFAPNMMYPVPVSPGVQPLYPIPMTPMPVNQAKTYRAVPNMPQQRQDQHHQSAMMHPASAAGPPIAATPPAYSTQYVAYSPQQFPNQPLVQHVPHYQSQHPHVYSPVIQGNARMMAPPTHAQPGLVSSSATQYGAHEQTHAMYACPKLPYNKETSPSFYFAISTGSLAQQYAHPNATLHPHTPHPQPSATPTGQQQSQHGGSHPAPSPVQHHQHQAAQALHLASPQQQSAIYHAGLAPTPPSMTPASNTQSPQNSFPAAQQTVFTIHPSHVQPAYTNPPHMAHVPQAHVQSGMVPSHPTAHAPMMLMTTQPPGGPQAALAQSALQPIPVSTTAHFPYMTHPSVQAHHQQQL
row,SMILES,Potency
1,CCCCC[C@H]1CN(C2CCCCC2)C(=O)[C@@H]1CC(=O)NCc1ccccc1,39.8 µM (active)
2,Oc1cc(NC2CCCCC2)nc(O)n1,inactive
3,Cc1ccc(CCC(=O)Nc2ccc(Br)cc2)o1,inactive
4,O=C(N/N=C/c1ccc(N2CCOCC2)cc1)c1ccccc1NS(=O)(=O)c1cccs1,inactive
5,COc1ccc(-c2cc(=O)oc3cc(O)ccc23)cc1,inactive
6,CC1CC1C(=O)OCC(=O)c1c(N)n(C)c(=O)n(C)c1=O (centres undefined),inactive
7,CCOC(=O)c1c(C)nc2sc(C(=O)Nc3ccccc3)c(N)c2c1-c1ccc(OC)cc1,inactive
8,CN(C)c1ccc(-c2cc3ccccc3c(=O)o2)cc1,inactive
9,COc1ccc(OCC(O)CNCCOc2ccccc2OC)c(C(C)(C)C)c1 (centres undefined),20 µM (active)
10,Cc1ccc(N(C)C(CNS(=O)(=O)c2ccccc2)c2ccccc2)cc1 (centres undefined),25.1 µM (active)
11,O=C(O)CCNc1nc(-c2ccccc2)c2cc(Br)ccc2n1,inactive
12,O=C(NCc1cccc(F)c1)c1cccc2c1C(=O)c1ccc(N3CCC(Cc4ccccc4)CC3)cc1S2(=O)=O,inactive
13,Cc1cscc(C)c1=S,inactive
14,CC(C)(C)OC(=O)NCC(=O)Oc1cc2oc(=O)cc(-c3ccccc3)c2cc1Cl,inactive
15,Cc1ccc(/N=C/c2nc(/C=C/c3cccc([N+](=O)[O-])c3)oc2O)cc1,39.8 µM (active)
16,Cc1oc(C(N)=O)cc1COc1ccc(C(N)=O)cc1,inactive
17,COc1cc(/C=C(\C#N)c2nc3ccccc3[nH]2)cc(Cl)c1OCc1ccccc1Cl,inactive
18,N#C/C(=C\c1ccncc1)c1nc2c(s1)CCCC2,inactive
19,CCOC(=O)Cc1c(C)nc2c(-c3ccc(Cl)cc3)c(C)nn2c1C,inactive
20,Cc1ccc(C(=O)C(C(=O)/C=C/c2ccccc2)=C2SCCCS2)cc1,25.1 µM (active)
21,O=S(=O)(Nc1nc2n(n1)C(c1ccc(F)cc1)C=C(c1ccccc1)N2)c1ccccc1 (centres undefined),inactive
22,Cc1cccn2c(=O)c3cc(C(=O)NC4CCCC4)c(=N)n(CCc4ccccc4)c3nc12,inactive
23,COC(=O)c1cc2c(ccn2C)n1C,inactive
24,COCCNc1cc(C)nc2cc(-c3ccc(C)cc3)nn12,inactive
25,COc1ccc(-n2cc(C(=O)c3ccccc3O)cn2)cc1,inactive

row,SMILES,Potency
1,COc1ccc(Nc2nc(N)c([N+](=O)[O-])c(NC3CCCCC3)n2)cc1,31.6 µM (active)
2,CC(=O)c1cn(-c2ccc(Cl)cc2)c(=O)n(Cc2ccc(F)cc2)c1=O,inactive
3,CC(C)n1c(=N)c(C(=O)NCCc2ccccc2)cc2c(=O)n3ccccc3nc21,inactive
4,NC(=O)CC(NC(=O)c1ccc(Br)cc1)c1ccc(NC2CCCCCCC2)c([N+](=O)[O-])c1 (centres undefined),31.6 µM (active)
5,Cc1csc2ncc(C(=O)N3CCc4ccccc43)c(=O)n12,inactive
6,CCOc1ccc2nc3sc(C(=O)N4CCOCC4)c(N)c3cc2c1,inactive
7,COc1cccc(NC(=O)COC(=O)CCC(=O)c2cccs2)c1,inactive
8,COCc1cc(O)nc(SCCS(=O)(=O)c2ccc(Cl)cc2Cl)n1,11.2 µM (active)
9,COc1ccc(/C=C2\SC(=S)N(CC(=O)NNC(=O)c3ccncc3)C2=O)cc1,inactive
10,Cc1ccc2cc(C#N)c(NCCN=C(S)NCCCN3CCOCC3)nc2c1,inactive
11,O=C(N/C(=C/c1cccc(Br)c1)C(=O)N1CCOCC1)c1ccco1,inactive
12,Cc1cc(Br)ccc1SCC(=O)OC/C(O)=C(\C#N)c1nc2ccccc2[nH]1,11.2 µM (active)
13,CN=C(S)N1N=C(c2ccc(C)cc2)CC1c1ccc(N(C)C)cc1 (centres undefined),inactive
14,O=S(=O)(c1ccc2nc(N3CCN(c4ccccc4)CC3)ccc2c1)N1CCCCC1,inactive
15,Cc1ccc(CC2(OCCN(C)C)CCC(C(C)(C)C)CC2)cc1 (centres undefined),42.3 µM (active)
16,O=C(O)c1ccc(/N=c2\oc3cc(O)ccc3cc2C(=O)NCc2ccccc2)cc1,inactive
17,O=[N+]([O-])c1cc([N+](=O)[O-])c2[nH]nc(-c3ccccc3)c2c1,inactive
18,N#Cc1c(O)nc2c(c1-c1cccnc1)COc1ccccc1-2,inactive
19,COc1ccc(/C(C)=N/Nc2nc3ccccc3n3cnnc23)cc1OC,inactive
20,Fc1cccc(/C=N/Nc2cc(N3CCOCC3)ncn2)c1,inactive
21,O=C(O)COc1c(Cl)cc(/C=C2/NC(=O)NC2=O)cc1Br,inactive
22,Nc1ccc(C(=O)N/N=C\c2ccc(OC(=O)c3ccccc3Cl)cc2)cc1,inactive
23,CCOC(=O)CN1C(=O)S/C(=C\c2ccc3c(c2)OCO3)C1=O,inactive
24,CN(C)c1ccc(/C=N/N2CCN(c3ccccn3)CC2)cc1,inactive
25,CC(Oc1ccccc1Cl)C(=O)Nc1ccc(S(=O)(=O)N2CCCC2)cc1 (centres undefined),35.5 µM (active)

row,SMILES,Potency
1,Fc1cccc(CNCc2ccc3c(c2)OCO3)c1,inactive
2,COc1ccc2cc3cc(C(=O)Nc4ccccc4N4CCN(C)CC4)oc3nc2c1,39.8 µM (active)
3,CCN(CC)CCNC(=O)c1[nH]c2ccccc2c1Sc1ccc(Cl)cc1,28.2 µM (active)
4,CC(C)Nc1nc(NCCOc2ccccc2Cl)c2sccc2n1,22.4 µM (active)
5,CC(=O)Oc1cc2oc(=O)cc(C)c2cc1Cl,inactive
6,CC(=O)/N=c1\c(C#N)cc2c(=O)n3cccc(C)c3nc2n1CCCOC(C)C,inactive
7,CCOc1ccc(-n2cc(C(=O)c3cc(Cl)ccc3O)cc(C#N)c2=O)cc1,inactive
8,O=C1c2sccc2-c2cccc3cccc1c23,inactive
9,CSc1nc(-c2ccc(N(C)C)cc2)c(C#N)c(=O)n1C,inactive
10,CCC/C=C/c1ccc(CN2C(C(C)C)C(=O)N(Cc3cn(CCC4OCCO4)nn3)CCS2(=O)=O)cc1 (centres undefined),35.5 µM (active)
11,COc1ccc(/C=C/C(=O)Nc2ccc(S(=O)(=O)N3CCOCC3)cc2)c(OC)c1,inactive
12,CC1CCc2cc(F)ccc2N1C(=O)CCl (centres undefined),29.9 µM (active)
13,Cc1ccc(S(=O)(=O)C(C#N)c2nc3ccccc3nc2N2CC(C)OC(C)C2)cc1C (centres undefined),inactive
14,CN(C)c1ccc(/C=N/NC(=O)c2ccccn2)cc1,inactive
15,CC1=C(C(=O)Nc2nc3ccccc3s2)C(c2ccco2)C(C#N)=C(SCC(=O)NC2CCCCC2)N1 (centres undefined),inactive
16,COCCNC(=O)/C(C#N)=C/c1c(N2CCN(C)CC2)nc2ccccn2c1=O,inactive
17,Cc1csc(NC(=O)c2cc(O)nc3ccc(S(=O)(=O)N4CCOCC4)cc23)n1,inactive
18,C#CCOCCOCCOCCNc1nc(N2CCN(C(=O)CCCCCCCCCCNC(=O)[C@H](CCCCN)n3cc(C)nn3)CC2)nc(N2CCN(C(=O)CCCCCCCCCCNC(=O)[C@@H]([C@H](C)O)n3cc(C)nn3)CC2)n1,22.4 µM (active)
19,CCOCCCn1c(=N)c(C(=O)NCc2cccnc2)cc2c(=O)n3ccccc3nc21,inactive
20,COc1cc(NS(=O)(=O)c2ccc(N/C=C\C(=O)c3ccc(F)cc3)cc2)nc(OC)n1,inactive
21,CN1CCN(S(=O)(=O)c2ccc(NC(=O)COc3ccccc3)cc2)CC1,inactive
22,O=C(C1CCN(S(=O)(=O)c2c(Cl)cccc2Cl)CC1)N1CCCCCCC1,inactive
23,Cc1ccc(/C=C2\Oc3c(ccc(O)c3CN3CCN(CCO)CC3)C2=O)cc1,inactive
24,CCC1CCCCN1Cc1nc2c(c(=O)n(C)c(=O)n2C)n1CCCc1ccccc1 (centres undefined),inactive
25,COc1ccc(CCNS(=O)(=O)c2ccc3c(c2)CCCC3)cc1OC,inactive

row,SMILES,Potency
1,O=C1CC(c2ccccc2Cl)=NN(c2ncnc3ccccc23)C1=O,inactive
2,COc1ccc(Cl)cc1NC(=O)N1CCN(c2ccccc2OC)CC1,inactive
3,O=C1c2cccc3c(O)ccc(c23)C(=O)N1Cc1ccccc1,inactive
4,C=CC[C@H](CC(=O)N(CCO)Cc1ccccc1)C(=O)N[C@@H](COC(=O)[C@@H](CC=C)Cc1ccc(F)cc1)Cc1ccccc1,28.2 µM (active)
5,O=[N+]([O-])c1cc(-c2ncccn2)c([N+](=O)[O-])s1,25.1 µM (active)
6,CCOC(=O)Cc1csc(NC(=O)CN2CCN(c3ccccc3)CC2)n1,inactive
7,CC(C)c1ccc(CN2CCN(C(=O)CCl)CC2)cc1,15.8 µM (active)
8,COc1cc2cc(C(N)=O)c(N)nc2cc1OC,inactive
9,CC1(C)NC(=O)N(CC(=O)N2CCN(S(=O)(=O)c3cc(Cl)ccc3Cl)CC2)C1=O,inactive
10,Nc1cc(-c2ccccc2)nn1Cc1ccccc1,inactive
11,O=C(Oc1cccc2ccccc12)C1CC1,inactive
12,CCOC(=O)c1c(NC(=O)c2ccc(S(=O)(=O)N3CCC(C)CC3)cc2)sc2c1CCN(CC)C2,inactive
13,COCCCn1c(=N)c(C(=O)NC2CCCCC2)cc2c(=O)n3cc(C)ccc3nc21,inactive
14,CCc1nc2ccc(C(=O)Nc3cc(-c4ccccc4)ccc3OC)cn2c1N(CC)CCN(C)C,39.8 µM (active)
15,Cc1c(O)c(CN2CCCCC2)cc2c3c(c(=O)oc12)CCC3,inactive
16,C#CCNC(=O)C(C)c1ncc(C(F)(F)F)cc1Cl (centres undefined),inactive
17,CCc1ccc(C2c3c(-c4ccccc4O)n[nH]c3C(=O)N2Cc2cccnc2)cc1 (centres undefined),22.4 µM (active)
18,CC(=O)/C(=N\Nc1ccccc1)Oc1ccc(Br)cc1,inactive
19,O=C(OCCC12CC3CC(CC(C3)C1)C2)c1ccc(NCc2cc(O)ccc2O)cc1,10 µM (active)
20,CCS(=O)(=O)c1nc(S(=O)(=O)c2ccc(C)cc2)c(N2CCN(C)CC2)s1,inactive
21,CCCC(=O)Nc1nn(CCC)c2nc3ccccc3cc12,inactive
22,O=S(=O)(CCN1CCN(c2ccccn2)CC1)c1ccc(F)cc1,inactive
23,COc1cccc(C(=O)Oc2ccc3ccc(=O)oc3c2)c1,inactive
24,COc1cc2oc3cc(C#Cc4ccc(N)cc4)ccc3c(=O)c2cc1OC,inactive
